“And” between values parts separate entries of the source, which are not always exact repeats. Equal entries are not always repeated. Out of some 5,500 compounds screened, about 2,000 (36%) were called active. Not shown: some 18% with an inconclusive outcome. Rule as the data show it: active = normalized growth mostly below about 0.91 (no sharp cut-off); inconclusive = no clear call, values can overlap the other calls; inactive = mostly above about 0.92. The list shows a part of the results.
Test: chemical genetic growth profiling, strain panel (AID 1159580);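 also: tested at 20 µM; growth read once vehicle control cultures reached saturation at 30 °C; 1 = growth at the plate median or of vehicle wells; lower values mean less growth of the strain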
Conditions: S. cerevisiae deletion strains, growth OD

Measured: normalized growth

CC(=O)Oc1cc(OC(C)=O)c2c(c1)O[C@H](c1ccc(OC(C)=O)c(OC(C)=O)c1)[C@H](OC(C)=O)C2
inactive: locus YAL013W, strain DEP1, hits give low values 1.01 | locus YAL021C, strain ccr4, hits give low values 1 | locus YAL026C, strain drs2, hits give low values 1.01 | locus YAL030W, strain snc1, hits give low values 1 | locus YBL061C, strain skt5, hits give low values 0.994 | locus YBR009C, strain hhf1, hits give low values 0.965 | locus YBR021W, strain FUR4, hits give low values 1 | locus YBR023C, strain chs3, hits give low values 0.998 | locus YBR171W, strain sec66, hits give low values 0.999 | locus YBR229C, strain ROT2, hits give low values 1.01 | locus YBR231C, strain swc5, hits give low values 1.01 | locus YBR279W, strain paf1, hits give low values 0.985 | locus YCL011C, strain gbp2, hits give low values 0.982 | locus YCL016C, strain dcc1, hits give low values 0.971 | locus YCL029C, strain bik1, hits give low values 1.02 | locus YCL061C, strain MRC1, hits give low values 0.999 | locus YCL069W, strain vba3, hits give low values 1 | locus YCR088W, strain abp1, hits give low values 1 | locus YDL005C, strain med2, hits give low values 1.01 | locus YDL035C, strain GPR1, hits give low values 1.01 | locus YDL040C, strain nat1, hits give low values 1 | locus YDL074C, strain BRE1, hits give low values 1.01 | locus YDL101C, strain DUN1, hits give low values 1.01 | locus YDL185W, strain tfp1, hits give low values 1.03 | locus YDL192W, strain arf1, hits give low values 1.02 | locus YDR001C, strain nth1, hits give low values 0.999 | locus YDR069C, strain doa4, hits give low values 1 | locus YDR101C, strain arx1, hits give low values 1.02 | locus YDR137W, strain rgp1, hits give low values 1.02 | locus YDR159W, strain sac3, hits give low values 1.02 | locus YDR162C, strain NBP2, hits give low values 1 | locus YDR195W, strain ref2 1.04 | locus YDR297W, strain sur2, hits give low values 0.996 | locus YDR318W, strain mcm21, hits give low values 1.03 | locus YDR334W, strain swr1, hits give low values 1 | locus YDR335W, strain msn5, hits give low values 1 | locus YDR388W, hits give low values 1.03 | locus YDR392W, strain spt3, hits give low values 0.964 | locus YDR502C, strain sam2, hits give low values 1.02 | locus YEL003W, strain gim4, hits give low values 1 | locus YEL037C, strain rad23, hits give low values 1 | locus YEL061C, strain CIN8 (second series), hits give low values 0.997 | locus YEL061C, strain CIN8, hits give low values 1 | locus YER015W, strain faa2, hits give low values 0.983 | locus YER016W, strain bim1, hits give low values 1 | locus YER110C, hits give low values 1.03 | locus YER111C, strain swi4, hits give low values 0.995 | locus YER155C, strain BEM2 (second series), hits give low values 1.05 | locus YER155C, strain BEM2, hits give low values 0.999 | locus YER167W, strain BCK2, hits give low values 1.02 | locus YFR010W, strain ubp6, hits give low values 0.998 | locus YGL078C, strain dbp3, hits give low values 1.02 | locus YGL086W, strain mad1, hits give low values 0.997 | locus YGL167C, strain pmr1, hits give low values 0.998 | locus YGL173C, strain kem1, hits give low values 1 | locus YGL227W, strain vid30, hits give low values 0.991 | locus YGL240W, strain doc1, hits give low values 1.04 | locus YGL248W, strain PDE1, hits give low values 1.01 | locus YGL253W, strain hxk2, hits give low values 0.984 | locus YGR078C, strain PAC10, hits give low values 1 | locus YGR135W, strain pre9, hits give low values 1.02 | locus YGR252W, strain gcn5, hits give low values 1.05 | locus YHR013C, strain ard1, hits give low values 0.999 | locus YHR027C, strain rpn1, hits give low values 0.999 | locus YHR030C, strain SLT2, hits give low values 1.01 and 0.946 | locus YHR079C, strain IRE1 (second series), hits give low values 1.03 | locus YHR079C, strain IRE1, hits give low values 0.968 | locus YHR094C, strain hxt1, hits give low values 1.02 | locus YHR129C, strain ARP1, hits give low values 1.01 | locus YHR142W, strain chs7, hits give low values 0.944 | locus YHR200W, strain rpn10, hits give low values 1.03 | locus YIL066C, strain RNR3, hits give low values 0.999 | locus YIL073C, strain SPO22, hits give low values 1.1 | locus YIL125W, strain kgd1, hits give low values 1.01 | locus YIR030C, strain dcg1, hits give low values 1.03 | locus YJL092W, strain hpr5, hits give low values 1 | locus YJL095W, strain BCK1 (second series), hits give low values 0.99 | locus YJL095W, strain BCK1, hits give low values 1 and 0.959 | locus YJL115W, strain asf1, hits give low values 1 | locus YJL129C, strain trk1, hits give low values 0.999 | locus YJL134W, strain LCB3, hits give low values 1.01 | locus YJL154C, strain vps35, hits give low values 1 | locus YJL164C, strain tpk1, hits give low values 0.984 | locus YJL166W, strain qcr8, hits give low values 1 | locus YJL168C, strain set2, hits give low values 1.03 | locus YJL187C, strain SWE1 (second series), hits give low values 1.01 | locus YJL187C, strain SWE1, hits give low values 1.01 | locus YJR043C, strain POL32, hits give low values 1.01 | locus YJR066W, strain TOR1, hits give low values 0.935 | locus YJR075W, strain HOC1, hits give low values 1.02 | locus YKL009W, strain mrt4, hits give low values 1.02 | locus YKL068W, hits give low values 1.01 | locus YKL085W, strain MDH1 (second series), hits give low values 1.01 | locus YKL085W, strain MDH1, hits give low values 1.01 | locus YKL160W, strain elf1, hits give low values 1.01 | locus YKR001C, strain vps1, hits give low values 1.02 | locus YKR026C, strain gcn3, hits give low values 0.994 | locus YKR091W, strain srl3, hits give low values 0.994 | locus YLL001W, strain dnm1, hits give low values 0.985 | locus YLL026W, hits give low values 0.999 | locus YLL041C, strain sdh2, hits give low values 1.01 | locus YLR027C, strain aat2, hits give low values 1.01 | locus YLR039C, strain RIC1, hits give low values 1.09 | locus YLR058C, strain SHM2, hits give low values 1.01 | locus YLR102C, strain apc9, hits give low values 1.02 | locus YLR113W, strain HOG1, hits give low values 0.94 | locus YLR221C, strain rsa3, hits give low values 0.964 | locus YLR258W, strain gsy2, hits give low values 0.979 | locus YLR262C, strain YPT6 (second series), hits give low values 0.997 | locus YLR262C, strain YPT6, hits give low values 1.12 | locus YLR268W, strain sec22, hits give low values 1.04 | locus YLR320W, strain mms22, hits give low values 0.984 | locus YLR330W, strain CHS5, hits give low values 1.02 | locus YLR342W, strain FKS1 (second series), hits give low values 1.01 | locus YLR342W, strain FKS1, hits give low values 1 | locus YLR357W, strain rsc2, hits give low values 1.01 | locus YLR370C, strain arc18, hits give low values 0.979 | locus YLR371W, strain rom2, hits give low values 1.03 | locus YLR384C, strain iki3, hits give low values 1 | locus YLR418C, strain cdc73, hits give low values 1.06 | locus YML016C, strain PPZ1, hits give low values 1.01 | locus YML032C, strain rad52, hits give low values 1.03 | locus YML120C, strain ndi1, hits give low values 0.981 | locus YML124C, strain tub3, hits give low values 1.02 | locus YMR058W, strain fet3, hits give low values 1.01 | locus YMR078C, strain ctf18, hits give low values 1.02 | locus YMR125W, strain sto1, hits give low values 0.995 | locus YMR129W, hits give low values 1 | locus YMR205C, strain PFK2, hits give low values 0.992 | locus YMR223W, strain ubp8, hits give low values 1.02 | locus YMR231W, strain pep5, hits give low values 1.01 | locus YMR307W, strain GAS1, hits give low values 1.01 | locus YNL067W, strain RPL9B, hits give low values 1.02 | locus YNL071W, strain lat1, hits give low values 1.01 | locus YNL183C, strain NPR1, hits give low values 0.91 | locus YNL209W, strain ssb2, hits give low values 0.996 | locus YNL233W, strain BNI4, hits give low values 1.01 | locus YNL248C, strain rpa49, hits give low values 1.03 | locus YNL250W, strain rad50, hits give low values 1.03 | locus YNL271C, strain bni1, hits give low values 1.02 | locus YNL298W, strain CLA4, hits give low values 1.03 | locus YNL307C, strain MCK1, hits give low values 1.07 | locus YNL322C, strain KRE1 (second series), hits give low values 0.997 | locus YNR049C, strain mso1, hits give low values 1 | locus YNR052C, strain pop2, hits give low values 1.03 | locus YOL012C, strain htz1 0.664 | locus YOL147C, strain pex11, hits give low values 1.02 | locus YOR001W, strain rrp6, hits give low values 1.02 | locus YOR061W, strain CKA2, hits give low values 1 | locus YOR069W, strain VPS5, hits give low values 1.01 | locus YOR070C, strain gyp1, hits give low values 0.997 | locus YOR080W, strain dia2, hits give low values 1 | locus YOR083W, strain WHI5, hits give low values 0.997 | locus YOR106W, strain vam3, hits give low values 1.01 | locus YOR136W, strain idh2, hits give low values 1.05 | locus YOR144C, strain elg1, hits give low values 1.02 | locus YOR184W, strain ser1, hits give low values 1.03 | locus YOR231W, strain MKK1, hits give low values 0.965 | locus YOR265W, strain rbl2, hits give low values 1.01 | locus YOR270C, strain vph1, hits give low values 0.943 | locus YOR290C, strain snf2, hits give low values 0.996 | locus YOR316C, strain cot1, hits give low values 1.03 | locus YPL051W, strain arl3, hits give low values 0.997 | locus YPL078C, strain atp4, hits give low values 1.01 | locus YPL106C, strain sse1, hits give low values 0.967 | locus YPL240C, strain hsp82, hits give low values 0.99 | locus YPL256C, strain CLN2, hits give low values 0.933 | locus YPR119W, strain clb2, hits give low values 1.01 | locus YPR141C, strain kar3, hits give low values 1.02 | locus YPR163C, strain tif3, hits give low values 1.05 | locus YPR167C, strain met16, hits give low values 1.04 | strain wtn01, hits give low values 1.01
